Marburg entry inh: blocks Marburg virus binding to or entry into cells; Marburg virus pseudotyped entry inhibition, cell reporter; Potency, µM (top dose mostly 37.8 µM), most hits filed as inhibitors; actives 1.8% (n = 300,000); AID 540276; calls by dose curve; tested in HEK293 cells
LASV entry inh: blocks Lassa virus binding to or entry into cells; actives 1.2% (n = 300,000); Potency, µM (titrated, usually from 37.9 µM), hits mostly inhibitors; Lassa virus pseudotype entry inhibition, cell reporter; calls by dose curve; tested in HEK293 cells; note: nearly all actives have a fitted effect of over 50% in size
HCMV inh: blocks human cytomegalovirus replication; HFF cells, HCMV-luciferase reporter, 72 h; hits give low values; activity change, negative = inhibition, % at 57.5 µM; actives 4.5% (n = 410,000); AID 1259415; in the data active = activity change below about -60%; inconclusive = no clear call, values can overlap the other calls; inactive = above about -39%
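Two-dose cell screen: HFF monolayers treated with compounds and infected with luciferase-expressing HCMV at 1 PFU/cell, 72 h at 37C, then lysed for luciferase measurement.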
VACV Venus inh: vaccinia inhibition (Venus reporter). Potency, µM (titrated, usually from 36.5 µM), usual class: inhibitors. Vaccinia virus Venus reporter expression, fluorescence. actives 0.46% (n = 330,000); calls by dose curve; tested in A549 cells; note: nearly all actives have a fitted effect of over 30% in size
Vaccinia mCherry: inhibitors of vaccinia virus infection (mCherry reporter signal); Vaccinia virus mCherry reporter infection, fluorescence; Potency, µM (doses to about 36.5 µM), hits mostly inhibitors; actives 0.63% (n = 310,000); calls by dose curve; tested in A549 cells; note: nearly all actives have a fitted effect of over 35% in size
FMDV antiviral: blocks foot and mouth disease virus; FMDV antiviral cell-based qHTS; Potency, µM (doses to about 57.9 µM), usual class: inhibitors; actives 1.2% (n = 410,000); calls by dose curve; tested in HEK293T cells; note: read-out not given here; nearly all actives have a fitted effect of over 45% in size
Of the large screens only hits and unclear results are named; the others gave an inactive call. Rows were chosen to be rich in hits. Some 6.5% of all compounds tested hit in one or more screens of this group.

O=C(Cc1ccccc1)N1CCNCC1	none
CCCCOc1ccccc1C1CC(=O)Nc2ccc3ccccc3c21 (stereo unspecified)	Marburg entry inh inconclusive, HCMV inh -92
C[C@H](N)CN1CCc2ccc(Br)cc21	Marburg entry inh 3.5µM, LASV entry inh inconclusive, HCMV inh inconclusive
COc1ccc(C(=O)C2CCCN(Cc3ccc(C#CCCO)cc3)C2)cc1F (stereo unspecified)	Marburg entry inh 1.1µM, FMDV antiviral inconclusive
Cc1cnc(SCCN2CCOCC2)nc1C1CCCN(C(=O)c2cccc3c(C)c(C)[nH]c23)C1 (stereo unspecified)	none (no result: Marburg entry inh, LASV entry inh, HCMV inh)
CN1CCN(C(c2cccc(C(F)(F)F)c2)c2nnnn2Cc2ccccc2)CC1 (stereo unspecified)	Marburg entry inh 15µM, LASV entry inh inconclusive (no result: FMDV antiviral)
S=C(NCc1cccs1)Nc1cccc(Cl)c1Cl	LASV entry inh inconclusive, HCMV inh -79
CC1(NCc2ccc(Cl)cc2)COP(=O)(NCc2ccccc2)OC1 (stereo unspecified)	HCMV inh -83
O=C(CC1CC1)N1CC(=O)N2[C@H](CO)[C@@H](c3ccc(Br)cc3)[C@@H]2C1	none (no result: Marburg entry inh, LASV entry inh, VACV Venus inh, Vaccinia mCherry, FMDV antiviral)
C=CCc1cccc(/C=N/NC(=O)CNc2cccc3ccccc23)c1O	LASV entry inh inconclusive, Vaccinia mCherry inconclusive
CCCCc1ccc(NC(=S)NCc2cccs2)cc1	HCMV inh -80 (no result: VACV Venus inh, Vaccinia mCherry)
Cc1cc(C)c(NC(=O)Cn2c(=O)n(CC(=O)NCc3ccccc3Cl)c(=O)c3sccc32)c(C)c1	none
COc1ccc(OC)c(CCNC(=O)c2cc3c(s2)-c2c(C)cccc2OC3)c1	none (no result: LASV entry inh)
N=c1oc2ccccc2cc1C(=O)Nc1ccccc1	Marburg entry inh inconclusive, LASV entry inh inconclusive
CCOC(=O)Cn1c(=O)n(C2CCCCC2)c2nc(-c3cccc(F)c3)nc(C(N)=O)c21	none (no result: Marburg entry inh)
C=CCc1cccc(/C=N/NC(=O)CNc2ccccc2OC)c1O	HCMV inh -98 (no result: Marburg entry inh, LASV entry inh, VACV Venus inh, Vaccinia mCherry)
Cc1nc2ccccc2n1Cc1ccccc1	none (no result: Marburg entry inh, LASV entry inh, VACV Venus inh, Vaccinia mCherry)
Cc1ccc(C)c(OCCn2cc(C(=O)c3cccs3)c3ccccc32)c1	none
COc1ccc(/C=C/CN2CCCC(C(=O)c3ccc(OC)c(F)c3)C2)cc1 (stereo unspecified)	Marburg entry inh 10µM, FMDV antiviral inconclusive (no result: LASV entry inh)
COc1ccc(-c2nc3cnc(N4CCN(C)CC4)nc3n(-c3ccc(OC)cc3)c2=O)cc1	none (no result: Marburg entry inh, LASV entry inh, HCMV inh, VACV Venus inh, Vaccinia mCherry)
CC(C)(C)c1cc[n+](C2=C([O-])c3ccccc3C(=O)/C2=N\S(=O)(=O)c2ccccc2)cc1	FMDV antiviral inconclusive
CNCCN(C)c1nc(-c2cccs2)nc2ccccc12	none (no result: Marburg entry inh, LASV entry inh, HCMV inh, FMDV antiviral)
CCCCC[n+]1ccn(C2=C([O-])c3ccccc3C(=O)/C2=N\S(=O)(=O)c2ccc(Br)cc2)c1	none (no result: Marburg entry inh, LASV entry inh, VACV Venus inh, Vaccinia mCherry)
CCOC(=O)Cn1c(=O)n(C2CCCCC2)c2nc(-c3c(F)cccc3Cl)nc(C(N)=O)c21	HCMV inh -82, FMDV antiviral inconclusive (no result: Marburg entry inh)
N.N.O=C(O)C1(C(=O)O)CCC1.[Pt+2]	none (no result: HCMV inh, VACV Venus inh, Vaccinia mCherry, FMDV antiviral)
CCC1=Nc2cc(C(=O)NC3CCC(C)CC3)ccc2Sc2ccc(C)cc21 (stereo unspecified)	Marburg entry inh inconclusive, LASV entry inh inconclusive, HCMV inh -82, VACV Venus inh inconclusive, Vaccinia mCherry inconclusive
COc1ccc(CCn2cnn3c(=O)c4ccccc4nc3c2=O)cc1OC	none (no result: Marburg entry inh, LASV entry inh, VACV Venus inh, Vaccinia mCherry, FMDV antiviral)
CCCC[n+]1ccn(C2=C([O-])c3ccccc3C(=O)/C2=N\S(=O)(=O)c2ccccc2)c1	Marburg entry inh inconclusive, LASV entry inh inconclusive, HCMV inh inconclusive, VACV Venus inh inconclusive, Vaccinia mCherry inconclusive, FMDV antiviral 22µM
CCSc1ncc(Cl)c(C(=O)N(Cc2ccccc2)c2ccc(OC)cc2)n1	Marburg entry inh inconclusive, HCMV inh -75, FMDV antiviral inconclusive
N=c1oc2cc(O)ccc2cc1C(=O)Nc1ccc(Br)cc1	Marburg entry inh inconclusive, LASV entry inh inconclusive, HCMV inh -90, VACV Venus inh inconclusive, Vaccinia mCherry inconclusive
N#Cc1cccc(C(c2nnnn2Cc2ccccc2)N2CCCC2)c1 (stereo unspecified)	none (no result: FMDV antiviral)
Fc1ccc(-c2csc(N3CCOCC3)n2)cc1	Marburg entry inh inconclusive, Vaccinia mCherry inconclusive
CCSc1ncc(Cl)c(C(=O)N(Cc2ccc(N(C)C)cc2)Cc2ccco2)n1	FMDV antiviral inconclusive
COc1ccccc1/C=C/CN1CCCC(CCC(=O)NCc2ccccc2F)C1 (stereo unspecified)	Marburg entry inh 6.3µM, LASV entry inh inconclusive
COc1cccc(-c2nc3c(C#N)c[nH]n3c2NC2CCCCC2)c1	Marburg entry inh inconclusive
COC(=O)C1=C(C)N(Cc2ccccc2)C(=NCCc2c[nH]c3ccccc23)NC1c1cccc(F)c1 (stereo unspecified)	LASV entry inh inconclusive (no result: HCMV inh, VACV Venus inh, Vaccinia mCherry, FMDV antiviral)
COc1ccc2oc(=N)c(C(=O)Nc3ccc(F)cc3)cc2c1	Marburg entry inh inconclusive, HCMV inh -62, Vaccinia mCherry inconclusive
CN(C)CCC(=O)N1C/C(=C/c2ccccc2)C(=O)/C(=C\c2ccccc2)C1	Marburg entry inh inconclusive, LASV entry inh inconclusive, HCMV inh -98, VACV Venus inh 11µM, Vaccinia mCherry 8.9µM, FMDV antiviral 8.9µM
CCOC(=O)c1cc(-c2ccc(C)cc2)nn1Cc1ccccc1	Marburg entry inh inconclusive, LASV entry inh inconclusive
C=CCc1cccc(/C=N/NC(=O)CCC(=O)Nc2ccc(F)cc2)c1O	Marburg entry inh 13µM, LASV entry inh inconclusive, HCMV inh -84, VACV Venus inh inconclusive, Vaccinia mCherry inconclusive
CC(C)[n+]1ccn(C2=C([O-])c3ccccc3C(=O)/C2=N\S(=O)(=O)c2ccccc2)c1	Marburg entry inh inconclusive, HCMV inh -87, VACV Venus inh inconclusive, Vaccinia mCherry inconclusive, FMDV antiviral inconclusive
CC(c1nc2ccccc2n1Cc1ccccc1)N1CCCCC1 (stereo unspecified)	Marburg entry inh inconclusive, HCMV inh -67, FMDV antiviral inconclusive
COc1cccc(C(=O)C2CCCN(C/C=C/c3ccccc3OC)C2)c1 (stereo unspecified)	Marburg entry inh inconclusive
CC(C)=CCN1CCN(CCC2=C(C)CCCC2(C)C)CC1CCO (stereo unspecified)	HCMV inh -66 (no result: Marburg entry inh, LASV entry inh, VACV Venus inh, Vaccinia mCherry)
CC12CC3CC(C)(C1)CC(N)(C3)C2	Marburg entry inh 13µM, LASV entry inh inconclusive, HCMV inh inconclusive
COC(=O)C=C1CCC2C3CCC4=CC(=O)C(Br)CC4(C)C3C(=O)CC12C (stereo unspecified)	Marburg entry inh 11µM, LASV entry inh inconclusive, FMDV antiviral inconclusive
O=C(Nc1ccccc1F)N1C[C@@H]2[C@H](c3ccccc31)[C@H](CO)N2C(=O)Nc1ccccc1	none (no result: Marburg entry inh, LASV entry inh, VACV Venus inh, Vaccinia mCherry, FMDV antiviral)
Clc1ccc2c(N3CCNCC3)ccnc2c1	HCMV inh -109
Cc1c(Cl)cccc1NC(=S)NCc1cccs1	HCMV inh -80 (no result: VACV Venus inh, Vaccinia mCherry)
O=C(/C=C/c1ccccc1)N1CCOCC1	none (no result: Marburg entry inh, LASV entry inh, VACV Venus inh, Vaccinia mCherry)
C=CCc1cccc(/C=N/NC(=O)C(C)Nc2cccc(C)c2)c1O (stereo unspecified)	Marburg entry inh inconclusive, LASV entry inh 11µM, HCMV inh -80, Vaccinia mCherry inconclusive
O=C(N[C@H]1CC[C@@]23CCCN2C(=O)CCC[C@H]3[C@H]1Cc1ccccc1)c1ccc(Cl)c(C(F)(F)F)c1	none (no result: Marburg entry inh, LASV entry inh, VACV Venus inh, Vaccinia mCherry, FMDV antiviral)
NNC(=O)c1cccc(COc2ccccc2Br)c1	Marburg entry inh inconclusive, LASV entry inh inconclusive
COc1ccccc1CNC(=O)c1ccc2nc(-c3ccccc3)c(-c3ccccc3)nc2c1	FMDV antiviral inconclusive (no result: Marburg entry inh)
CCCC1=Nc2cc(C(=O)NC3CCCCC3)ccc2Sc2ccc(C)cc21	LASV entry inh inconclusive, HCMV inh -91, VACV Venus inh inconclusive, Vaccinia mCherry inconclusive (no result: Marburg entry inh)
CC(=O)c1ccc(NC(=O)COCc2cc(-c3ccco3)on2)cc1	none (no result: Marburg entry inh)
